One assay has as its system HEK293. In words: Cytotoxic Profiling of Annotated Libraries Using Quantitative High-Throughput Screening (AID 1296008). Also: potency is read from the fitted curve at half-maximal effect. As to max response: % is scaled to controls: 0 for no effect and ±100 for the full control effect. The following applies: Five cell lines viability, CellTiter-Glo ATP luminescence, 48-72 h; max response: hits give low values. In a few lines:
(§1)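 Compounds were pin-transferred onto cells and incubated 48 or 72 hr at 37 degree Celsius, 95% humidity. CellTiter-Glo was added, plates sat 10 min at room temperature, then ATP-coupled luminescence was imaged as the viability read-out.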

For another assay, the system named is HaCat. The assay is described as above. The note with it: Five cell lines viability, CellTiter-Glo ATP luminescence, 48-72 h; max response: hits give low values. An outline of the steps:
as §1
(Cellular ATP, detected with luciferase, serves as a proxy for viable cell number.)

The test system of the next assay is KB-3-1. Described as above. The following applies: Five cell lines viability, CellTiter-Glo ATP luminescence, 48-72 h; max response: hits give low values. An outline of the steps: as §1
Another assay concerns NIH3T3. Described as above. The note with it: Five cell lines viability, CellTiter-Glo ATP luminescence, 48-72 h; max response: hits give low values. An outline of the steps:
as §1

In the next assay the test system is MCC-13. In words: qHTS assay to identify novel small-molecules to repurpose for Merkel cell carcinoma treatment (AID 1296009). Also: potency is read from the fitted curve at half-maximal effect. The note with it: MCC and control cell lines, CellTiter-Glo viability, 72 h; series mostly up to 46 µM. An outline of the steps: (§2)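 qHTS format: cells treated with library compounds in DMSO across 8 (NPC) or 11 (MIPE) concentrations. Readout after 72 hr at 37 degree celsius was CellTiter-Glo luminescence.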
(qHTS replaces the single test concentration by a dilution series.)

The next assay relates to W2. Description: qHTS profiling for inhibitors of Plasmodium falciparum proliferation (AID 504749).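 Also: 0% = DMSO vehicle and full inhibition = artemisinin control.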 The note with it: P. falciparum in erythrocytes, SYBR Green DNA, 72 h; series mostly up to 28.7 µM. An outline of the steps:
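Parasite proliferation within erythrocytes, 72 h exposure. Endpoint: SYBR Green I fluorescence after overnight lysis at room temperature. Controls: 0.29 uM artemisinin, DMSO.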

The test system of the next assay is MCC-26. In words: qHTS assay to identify novel small-molecules to repurpose for Merkel cell carcinoma treatment (AID 1296009). Also: potency is read from the fitted curve at half-maximal effect. The note with it: MCC and control cell lines, CellTiter-Glo viability, 72 h; series mostly up to 46 µM. In a few lines: as §2

“And” between values parts separate entries of the source, which are not always exact repeats. Equal values may be shown once. Results filed as inconclusive are left out. A number with no mark means an inactive call. The source made the active and inactive calls. Calls follow the shape of the dose curve; as a rule, active = well fitted inhibition curve with a large enough effect; inconclusive = small, poorly fitted or top-dose-only effect; inactive = flat fitted curve, though single readings scatter.
Also: nearly all actives have a fitted effect of over 60% in size.

For the compound `CCCCc1nc2cc(C=CC(=O)NO)ccc2n1CCN(CC)CC`, the Potency with HEK293 is 3.72 µM (active); in the assay on HaCat, 4.69 µM (active); in the assay with KB-3-1 it was 2.64 µM (active); with NIH3T3 it was 4.18 µM (active); in the assay on MCC-13, 7.43 µM (active).

In the case of `c1nc2nc(Nc3ccc(N4CCOCC4)cc3)nc(NC3CCCCC3)c2[nH]1`, the Potency in the assay on HEK293 is 935 nM (active) and 252 nM (active); in the assay with HaCat, 2.64 µM (active) and 2 µM (active); with KB-3-1, 4.18 µM (active); in the assay on NIH3T3, 1.48 µM (active) and 2.24 µM (active).

As for `CN1CCN(c2ccc3nc(-c4c(N)c5c(F)cccc5[nH]c4=O)[nH]c3c2)CC1`, the Potency with HEK293 is 1.66 µM (active); in the assay with KB-3-1 it was 16.6 µM (active); in the assay with NIH3T3, 1.32 µM (active).

Turning to `CCN1CCN(Cc2ccc(-c3cc4c(N[C@H](C)c5ccccc5)ncnc4[nH]3)cc2)CC1`, the values for the Potency with HaCat, in the assay on NIH3T3 and with MCC-13 were 1.48 µM (active), 16.6 µM (active) and 4.18 µM (active), respectively. Further, the max response in the assay on KB-3-1 is -20%.

For the compound `COc1ccc(OC)c(-c2nnc3ccc(-c4ccc(OC)c(O[C@@H]5CCOC5)c4)nn23)c1`, the Potency in the assay on HEK293 was 8.33 µM (active); in the assay with HaCat it was 1.46 µM (active); in the assay on KB-3-1, 6.51 µM (active); in the assay with NIH3T3, 33.2 µM (active).

For the compound `Nc1ccn([C@@H]2CS[C@H](CO)O2)c(=O)n1`, the Potency entry with W2 was “inactive”.

For the compound `O=c1[nH]nc(Sc2ncc([N+](=O)[O-])s2)n1-c1ccc2c(c1)OCCO2`, the Potency in the assay with HEK293 is 9.35 µM (active); with HaCat, 18.7 µM (active); in the assay with NIH3T3, 8.33 µM (active); in the assay with MCC-13 it was 11.8 µM (active); with MCC-26, 10.5 µM (active).

In the case of `C[C@@H]1COC(Nc2ccc3ncnc(Nc4ccc(OCc5nccs5)c(Cl)c4)c3c2)=N1`, the Potency in the assay on HEK293 is 8.33 µM (active) and 16.4 µM (active); in the assay on HaCat it was 1.66 µM (active) and 1.3 µM (active). Moreover, the max response with KB-3-1 was -27.7%; in the assay with NIH3T3 it was -19.2%. Besides, the outcome with NIH3T3 was inactive. In addition, the Potency result in the assay with MCC-13 and in the assay on MCC-26 was “inactive” each time.

`O=C(CCCCCCNC(=O)c1cnc(N(c2ccccc2)c2ccccc2)nc1)NO`: the Potency with HEK293 is 13.2 µM (active) and 7.31 µM (active); with HaCat, 16.6 µM (active); in the assay with KB-3-1, 11.8 µM (active) and 8.2 µM (active).

As to `Cc1cc(CN2CCN(c3c(Br)cnc4nc(-c5ccc(N6CCN(C)CC6)cc5)[nH]c34)CC2)no1`, the Potency is 23.5 µM (active) and 9.2 µM (active) in the assay with HEK293; 2.35 µM (active) in the assay on HaCat; 18.7 µM (active) and 16.4 µM (active) in the assay on KB-3-1; 13.2 µM (active) and 1.46 µM (active) with NIH3T3. Further, in the assay with MCC-26, the Potency result is “inactive”.

Source of the values: PubChem BioAssay (NCATS).
